The target in test [1] is Aryl hydrocarbon receptor (Homo sapiens) (UniProt P35869). In words: ATG_Ahr_CIS: Attagene CIS-FACTORIAL HepG2 Assay for human Aryl Hydrocarbon Receptor (Ahr) (AID 2282930). The following applies: HepG2 AhR cis-factorial reporter transcription; actives raise or lower the signal. In outline: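 Transient MRTU transfection of HepG2 → 24 h compound exposure → total RNA, oligo(dT) RT → PCR, 6-FAM extension, HpaI cut → CE fluorescence. DMSO = baseline; bidirectional curve fit.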

A short description of test [2]: CCTE_Harrill_HTTr_Viability_MCF7: CCTE's 6-hour Cell Viability Assessment for the High-Throughput Transcriptomics (HTTr) Platform, in MCF-7 cells cultured in DMEM + 10% fetal bovine serum, Harrill Lab (AID 2284010). In outline:
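PI exclusion, high-content imaging; 8-pt dilution series, 6 h exposure; bidirectional fit vs DMSO (neg. ctrl/baseline); gain of signal = loss of membrane integrity.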

Test [3] can be described thus: CCTE_Harrill_HTTr_Apoptosis_MCF7: CCTE's 6-hour Apoptosis Assessment for the High-Throughput Transcriptomics (HTTr) Platform, in MCF-7 cells cultured in DMEM + 10% fetal bovine serum, Harrill Lab (AID 2284011). An outline of the steps: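 Apoptosis in MCF-7 cells grown in DMEM with 10% fetal bovine serum was scored after a six hour exposure by high content imaging of caspase-3/7 activation (CellEvent Caspase 3/7 Green), with DMSO serving as negative control and baseline.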

In test [4] the target is Estrogen-related receptor gamma (Homo sapiens) (UniProt P62508). Description: ATG_ERRg_TRANS: Attagene TRANS-FACTORIAL HepG2 Assay for human Estrogen-Related Receptor gamma (ERRg) (AID 2282977; active means hit-call score of the fitted dose curve at least 0.9, where 1 is the maximum;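 further: hits increase reporter signal over DMSO so potencies reflect activators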). The conditions noted are these: HepG2 Attagene TRANS reporter, ERRg transactivation. An outline of the steps:
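Readout: fluorescent reporter-mRNA fragments resolved by capillary electrophoresis after RT-PCR and HpaI cut. Cells: transiently transfected HepG2 carrying GAL4-UAS reporters driven by exogenous NR-Gal4 chimeras, dosed 24 h. Activity fitted upward relative to DMSO baseline.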

Read-out in test [5]: Pselectin, SELP (gene 6403)
Description: BSK_4H_Pselectin: BioMAP Diversity Plus: 4H Assay for Pselectin Biomarker Activity (AID 2283026). The conditions noted are these: primary human endothelial cells (HUVEC); actives raise or lower the signal. An outline of the steps:
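HUVEC, 24 h chemical exposure; P-selectin read by ELISA. Bidirectional curve fit vs DMSO baseline; gain or loss of signal scored.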

Read-out in test [6]: serum amyloid A (SAA), SAA1 (gene 6288)
In words: BSK_CASM3C_SAA: BioMAP Diversity Plus: CASM3C Assay for serum amyloid A (SAA) Biomarker Activity (AID 2283049).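 Further: SAA protein level quantified by ELISA.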 The conditions noted are these: primary human coronary artery smooth muscle cells; actives raise or lower the signal.

Read-out in test [7]: Interferon-gamma inducible Protein 10 (IP10), CXCL10 (gene 3627)
Description: BSK_hDFCGF_IP10: BioMAP Diversity Plus: hDFCGF Assay for Interferon-gamma inducible Protein 10 (IP10) Biomarker Activity (AID 2283053). The following applies: primary human foreskin fibroblasts; actives raise or lower the signal. An outline of the steps:
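ELISA read-out of IP-10 (CXCL10) from primary human skin fibroblasts, 24 h after compound addition. Gain or loss of signal versus DMSO baseline, bidirectional curve fitting.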

Read-out in test [8]: Vascular cell adhesion molecule 1 (VCAM1), VCAM1 (gene 7412)
Description: BSK_CASM3C_VCAM1: BioMAP Diversity Plus: CASM3C Assay for Vascular cell adhesion molecule 1 (VCAM1) Biomarker Activity (AID 2283055).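 Further: VCAM-1 protein level quantified by ELISA on the cells.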 The conditions noted are these: primary human coronary artery smooth muscle cells; actives raise or lower the signal.

Read-out in test [9]: Macrophage colony-stimulating factor (MCSF), CSF1 (gene 1435)
Description: BSK_hDFCGF_MCSF: BioMAP Diversity Plus: hDFCGF Assay for Macrophage colony-stimulating factor (MCSF) Biomarker Activity (AID 2283060). The conditions noted are these: AC50: primary human foreskin fibroblasts, actives raise or lower the signal unless noted; outcome: primary human foreskin fibroblasts, actives raise or lower the signal unless noted. In outline: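 fibroblasts (human foreskin, primary), 24 h post-dose; M-CSF by ELISA; bidirectional fit, DMSO = baseline.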

For test [10], the target named is Estrogen receptor beta (Homo sapiens) (UniProt Q92731). Description: OT_ER_ERbERb_0480: Odyssey Thera (OT) 8-hour HEK293T Protein-Complementation Assay for Estrogen Receptor-beta/-beta Homodimer (AID 2283357; active means hit-call score of the fitted dose curve at least 0.9, where 1 is the maximum;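 further: active means signal gain over DMSO baseline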). An outline of the steps: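 ER-beta LBD homodimer PCA stably expressed in HEK293T; 8 h compound exposure, then formaldehyde fixation and Draq5 staining. Gain in nuclear/cytoplasmic fluorescence intensity versus DMSO vehicle, read on laser scanning cytometer.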

For test [11] the target is unchanged. Description: OT_ER_ERbERb_1440: Odyssey Thera (OT) 24-hour HEK293T Protein-Complementation Assay for Estrogen Receptor-beta/-beta Homodimer (AID 2283380; active means hit-call score of the fitted dose curve at least 0.9, where 1 is the maximum;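 further: scored as signal increase over DMSO baseline for both agonists and antagonists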). An outline of the steps: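 Fluorescence increase, nuclear for agonists or whole-cell for antagonists, relative to DMSO vehicle, quantified by laser scanning cytometer after fixation and Draq5 staining. Readout from 24 h treatment of HEK293T cells carrying complementation-paired ER beta LBD (aa 310-547).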

For test [12], the target named is Retinoic acid receptor RXR-alpha (Homo sapiens) (UniProt P19793). In words: OT_NURR1_NURR1RXRa_1440: Odyssey Thera (OT) 24-hour HEK293T Protein Complementation Assay for Nurr1/retinoid X receptor (RXR) (AID 2283386; active means hit-call score of the fitted dose curve at least 0.9, where 1 is the maximum). In outline: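 Fluorescence PCA read-out; HEK293T; 24 h post-dose; bait/prey fused to reporter fragments; gain-of-signal fit vs DMSO negative control.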

Test [13] deals with Peroxisome proliferator-activated receptor gamma (Homo sapiens) (UniProt P37231). In words: OT_PPARg_PPARgSRC1_0480: Odyssey Thera (OT) 8-hour Protein-Complementation Assay for Peroxisome Proliferator-activated Receptor Gamma / SRC-1 Co-activator (AID 2283387; active means hit-call score of the fitted dose curve at least 0.9, where 1 is the maximum;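 further: nuclear to cytoplasmic split Venus YFP fluorescence ratio reporting PPARg SRC-1 interaction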). An outline of the steps:
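HEK293T transiently transfected with PPARg and SRC-1 fused to Venus YFP fragments, compounds 8 h at 37C. Fixed, Draq5-stained cells imaged; nuclear/cytoplasmic 488 nm fluorescence ratio over at least 350 cells per image; gain fitted versus DMSO.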

Test [14] is described as follows: ACEA_AR_antagonist_AUC_viability: ACEA Biosciences xCELLigence Real-Time Cell Analysis on Androgen Receptor Antagonism for Viability (AID 2283776; active means hit-call score of the fitted dose curve at least 0.9, where 1 is the maximum;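 further: area under impedance growth curve at 80 h after dosing as viability; hits lower the growth signal relative to DMSO meaning cytotoxicity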). In outline: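 22Rv1 human prostate cancer cells were seeded on electrode plates, monitored overnight, then exposed to eight 1:4 dilutions from 100 uM final. Impedance-based growth kinetics at 80 h gave an AUC viability endpoint normalized to DMSO.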

The target in test [15] is Oxysterols receptor LXR-beta (Homo sapiens) (UniProt P55055). In words: ATG_LXRb_TRANS: Attagene TRANS-FACTORIAL HepG2 Assay for human Liver X Receptor beta (LXRb) (AID 2282981; active means hit-call score of the fitted dose curve at least 0.9, where 1 is the maximum). The conditions noted are these: HepG2 Attagene TRANS GAL4-LXRb reporter, mRNA. In outline:
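After 24 h of chemical treatment, transfected HepG2 cells yield total RNA; reporter cDNA is PCR-amplified, FAM-labelled, HpaI-cut and run on capillary electrophoresis. Signal reflects chimeric LXRb-Gal4 activity on GAL4-UAS reporters.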

Test [16] in a line: ACEA_AR_agonist_AUC_viability: ACEA Biosciences xCELLigence Real-Time Cell Analysis on Androgen Receptor Agonism for Viability (AID 2283775; active means hit-call score of the fitted dose curve at least 0.9, where 1 is the maximum). An outline of the steps:
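Viability endpoint from xCELLigence impedance in 22Rv1 prostate cells at 80 h. Eight-point series, 100 uM maximum final.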

Test [17] can be described thus: ATG_ERE_CIS: Attagene CIS-FACTORIAL HepG2 Assay for Estrogen Response Element (ERE) (AID 2282940). The following applies: HepG2 ERE cis-reporter, Attagene RNA transcript; actives raise or lower the signal. In outline:
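Human liver cells (HepG2) bearing transiently transfected, promoter-regulated reporter units were exposed 24 h. Reporter mRNA induction was detected by capillary electrophoresis of labelled RT-PCR products and fitted bidirectionally to DMSO.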

The target in test [18] is human Retinoic Acid Receptor beta (RARb), RARB (gene 5915) (UniProt P10826). Description: ATG_RARb_TRANS: Attagene TRANS-FACTORIAL HepG2 Assay for human Retinoic Acid Receptor beta (AID 2283004; active means hit-call score of the fitted dose curve at least 0.9, where 1 is the maximum). In outline: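 Fluorescent capillary-electrophoresis detection of GAL4-UAS reporter mRNA defines the endpoint, with induction over DMSO-treated wells scored as activity. Transiently transfected human hepatoma HepG2 cells expressing exogenous NR–Gal4 proteins are exposed to test chemicals for 24 h.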

Test [19] concerns the target human Retinoic Acid Receptor gamma (RARg), RARG (gene 5916) (UniProt P13631). In words: ATG_RARg_TRANS: Attagene TRANS-FACTORIAL HepG2 Assay for human Retinoic Acid Receptor gamma (RARg) (AID 2283009; active means hit-call score of the fitted dose curve at least 0.9, where 1 is the maximum). An outline of the steps:
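Readout: reporter transcript levels via RT-PCR, 6-FAM primer-extension labelling, HpaI digestion and capillary electrophoresis. Cells: HepG2 carrying transfected RARg-GAL4 chimera plus UAS reporter set. Dosing 24 h; DMSO negative control.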

Inconclusive results are not listed. The source made the active and inactive calls. How the source made its calls, unless noted: active means hit-call score of the fitted dose curve at least 0.9, where 1 is the maximum; inactive means score below 0.9.

The values that follow come from PubChem BioAssay (EPA / NIEHS).

Sequence of Estrogen-related receptor gamma (Homo sapiens) (P62508 whole entry, looked up, the tested form may be a part): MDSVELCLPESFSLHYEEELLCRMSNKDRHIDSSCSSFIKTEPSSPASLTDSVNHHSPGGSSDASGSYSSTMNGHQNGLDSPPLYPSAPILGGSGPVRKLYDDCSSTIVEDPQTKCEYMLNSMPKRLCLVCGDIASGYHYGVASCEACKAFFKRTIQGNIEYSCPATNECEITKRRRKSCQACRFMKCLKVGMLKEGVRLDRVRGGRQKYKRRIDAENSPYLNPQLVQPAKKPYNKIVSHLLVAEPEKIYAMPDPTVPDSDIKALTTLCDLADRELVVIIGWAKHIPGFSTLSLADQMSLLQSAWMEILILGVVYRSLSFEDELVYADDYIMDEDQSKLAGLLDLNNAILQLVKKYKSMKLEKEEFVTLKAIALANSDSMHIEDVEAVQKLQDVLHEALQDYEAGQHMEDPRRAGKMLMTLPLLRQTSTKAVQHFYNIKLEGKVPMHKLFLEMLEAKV
Sequence of Oxysterols receptor LXR-beta (Homo sapiens) (P55055 whole entry, looked up, the tested form may be a part): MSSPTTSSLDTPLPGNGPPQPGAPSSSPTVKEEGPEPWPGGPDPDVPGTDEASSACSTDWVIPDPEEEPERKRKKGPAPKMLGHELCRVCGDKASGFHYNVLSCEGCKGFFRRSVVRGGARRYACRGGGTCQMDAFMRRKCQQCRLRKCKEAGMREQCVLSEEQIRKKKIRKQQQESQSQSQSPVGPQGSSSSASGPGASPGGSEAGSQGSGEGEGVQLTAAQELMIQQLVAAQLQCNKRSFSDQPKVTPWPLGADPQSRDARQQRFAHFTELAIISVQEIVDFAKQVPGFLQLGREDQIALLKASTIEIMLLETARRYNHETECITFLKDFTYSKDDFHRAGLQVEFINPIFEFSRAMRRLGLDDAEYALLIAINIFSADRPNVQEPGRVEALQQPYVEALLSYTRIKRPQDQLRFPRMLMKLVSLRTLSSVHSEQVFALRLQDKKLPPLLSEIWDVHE
Sequence of Estrogen receptor beta (Homo sapiens) (Q92731 whole entry, looked up, the tested form may be a part): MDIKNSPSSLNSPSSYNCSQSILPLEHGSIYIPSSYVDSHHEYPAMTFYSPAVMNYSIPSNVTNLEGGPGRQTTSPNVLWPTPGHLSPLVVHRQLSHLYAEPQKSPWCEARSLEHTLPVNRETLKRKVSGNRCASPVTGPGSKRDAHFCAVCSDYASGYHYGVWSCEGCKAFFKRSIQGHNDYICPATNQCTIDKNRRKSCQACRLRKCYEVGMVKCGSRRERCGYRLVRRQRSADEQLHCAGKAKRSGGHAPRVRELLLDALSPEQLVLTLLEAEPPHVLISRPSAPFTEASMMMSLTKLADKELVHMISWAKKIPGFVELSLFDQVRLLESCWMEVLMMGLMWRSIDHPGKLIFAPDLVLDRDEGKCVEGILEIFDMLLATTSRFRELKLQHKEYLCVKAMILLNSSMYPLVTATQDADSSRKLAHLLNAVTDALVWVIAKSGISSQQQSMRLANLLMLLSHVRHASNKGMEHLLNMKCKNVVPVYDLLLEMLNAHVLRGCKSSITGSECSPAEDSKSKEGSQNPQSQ
Sequence of Peroxisome proliferator-activated receptor gamma (Homo sapiens) (P37231 whole entry, looked up, the tested form may be a part): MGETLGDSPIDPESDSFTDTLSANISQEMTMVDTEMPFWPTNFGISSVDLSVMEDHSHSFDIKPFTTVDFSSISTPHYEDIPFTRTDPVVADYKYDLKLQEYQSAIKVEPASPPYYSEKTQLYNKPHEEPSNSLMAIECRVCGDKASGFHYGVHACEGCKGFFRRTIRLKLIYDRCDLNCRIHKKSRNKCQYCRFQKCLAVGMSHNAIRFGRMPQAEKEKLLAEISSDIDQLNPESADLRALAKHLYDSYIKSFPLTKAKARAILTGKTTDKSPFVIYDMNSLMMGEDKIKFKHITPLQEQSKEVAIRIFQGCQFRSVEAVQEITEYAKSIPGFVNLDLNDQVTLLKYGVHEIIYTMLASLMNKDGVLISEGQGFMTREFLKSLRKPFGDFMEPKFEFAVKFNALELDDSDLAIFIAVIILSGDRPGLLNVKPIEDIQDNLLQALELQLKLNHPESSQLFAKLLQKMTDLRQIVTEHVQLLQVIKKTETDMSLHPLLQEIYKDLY
Sequence of Retinoic acid receptor RXR-alpha (Homo sapiens) (P19793 whole entry, looked up, the tested form may be a part): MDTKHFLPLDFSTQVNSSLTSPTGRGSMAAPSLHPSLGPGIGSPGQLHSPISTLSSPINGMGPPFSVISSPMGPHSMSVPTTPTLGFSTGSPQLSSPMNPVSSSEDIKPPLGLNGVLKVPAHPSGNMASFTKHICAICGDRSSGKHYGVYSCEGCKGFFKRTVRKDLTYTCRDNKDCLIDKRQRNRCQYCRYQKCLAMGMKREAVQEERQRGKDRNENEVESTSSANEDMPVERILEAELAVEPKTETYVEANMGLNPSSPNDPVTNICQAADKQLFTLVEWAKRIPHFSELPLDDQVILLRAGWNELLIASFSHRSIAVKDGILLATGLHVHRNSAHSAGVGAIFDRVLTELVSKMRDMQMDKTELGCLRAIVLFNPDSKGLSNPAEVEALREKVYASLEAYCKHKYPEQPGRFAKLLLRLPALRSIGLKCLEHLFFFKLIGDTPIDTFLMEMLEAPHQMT
Sequence of human Retinoic Acid Receptor gamma (RARg), RARG (gene 5916) (P13631 whole entry, looked up, the tested form may be a part): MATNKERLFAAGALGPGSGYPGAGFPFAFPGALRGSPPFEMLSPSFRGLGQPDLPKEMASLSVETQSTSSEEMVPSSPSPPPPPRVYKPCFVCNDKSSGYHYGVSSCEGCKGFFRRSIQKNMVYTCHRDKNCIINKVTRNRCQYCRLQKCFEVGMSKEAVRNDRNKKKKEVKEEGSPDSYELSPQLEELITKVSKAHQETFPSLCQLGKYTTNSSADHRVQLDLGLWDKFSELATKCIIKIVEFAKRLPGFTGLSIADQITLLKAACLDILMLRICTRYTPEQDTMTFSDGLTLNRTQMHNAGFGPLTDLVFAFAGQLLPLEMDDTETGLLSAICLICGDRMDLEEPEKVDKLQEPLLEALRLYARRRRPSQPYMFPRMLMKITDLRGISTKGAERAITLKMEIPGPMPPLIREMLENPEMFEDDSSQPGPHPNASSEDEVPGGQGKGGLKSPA
Sequence of Aryl hydrocarbon receptor (Homo sapiens) (P35869 whole entry, looked up): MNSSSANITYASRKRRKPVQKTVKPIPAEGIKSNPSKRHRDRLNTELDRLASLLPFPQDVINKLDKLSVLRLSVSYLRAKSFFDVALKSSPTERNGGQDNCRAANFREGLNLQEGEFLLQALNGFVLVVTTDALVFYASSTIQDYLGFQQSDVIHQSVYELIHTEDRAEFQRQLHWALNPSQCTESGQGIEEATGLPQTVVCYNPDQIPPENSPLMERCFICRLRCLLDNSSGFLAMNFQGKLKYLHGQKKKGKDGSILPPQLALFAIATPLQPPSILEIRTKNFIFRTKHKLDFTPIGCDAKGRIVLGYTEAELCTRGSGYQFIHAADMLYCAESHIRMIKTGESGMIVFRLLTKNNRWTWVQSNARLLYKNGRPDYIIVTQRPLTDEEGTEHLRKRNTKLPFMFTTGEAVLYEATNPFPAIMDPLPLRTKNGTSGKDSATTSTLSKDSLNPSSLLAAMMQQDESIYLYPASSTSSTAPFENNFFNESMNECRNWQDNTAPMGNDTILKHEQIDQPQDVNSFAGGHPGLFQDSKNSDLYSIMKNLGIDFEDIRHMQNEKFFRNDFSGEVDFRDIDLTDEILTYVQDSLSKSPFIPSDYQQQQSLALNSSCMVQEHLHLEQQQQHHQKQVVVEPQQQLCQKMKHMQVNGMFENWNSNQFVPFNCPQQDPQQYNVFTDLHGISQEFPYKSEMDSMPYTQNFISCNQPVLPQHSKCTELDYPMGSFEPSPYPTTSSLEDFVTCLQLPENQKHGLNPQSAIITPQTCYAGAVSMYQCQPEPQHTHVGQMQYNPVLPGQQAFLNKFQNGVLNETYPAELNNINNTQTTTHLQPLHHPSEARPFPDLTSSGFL
Sequence of human Retinoic Acid Receptor beta (RARb), RARB (gene 5915) (P10826 whole entry, looked up, the tested form may be a part): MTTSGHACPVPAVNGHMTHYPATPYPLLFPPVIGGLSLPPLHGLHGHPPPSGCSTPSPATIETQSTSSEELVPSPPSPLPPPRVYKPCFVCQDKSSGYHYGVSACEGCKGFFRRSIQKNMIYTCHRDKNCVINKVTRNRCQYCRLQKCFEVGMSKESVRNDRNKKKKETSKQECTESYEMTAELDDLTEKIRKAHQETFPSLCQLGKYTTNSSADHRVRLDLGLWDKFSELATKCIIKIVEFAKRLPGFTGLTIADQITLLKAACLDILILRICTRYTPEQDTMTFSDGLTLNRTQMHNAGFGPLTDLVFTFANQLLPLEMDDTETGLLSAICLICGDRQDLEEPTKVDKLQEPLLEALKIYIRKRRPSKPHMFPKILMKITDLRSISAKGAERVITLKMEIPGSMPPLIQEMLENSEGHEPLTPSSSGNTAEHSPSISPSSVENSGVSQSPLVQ

As to `CC(C)(Oc1ccc(Cl)cc1)C(=O)O`, the compound was classed as inactive in test [1], in test [2] and in [3].
In the case of `Cc1cccnc1`, the compound was called inactive in [1], in test [4], in test [5], in [6], in test [7] and in test [8]. In addition, the outcome in [9], in test [10], in [11], in test [12], in [13] and in test [14] was inactive. In addition, the outcome in test [2] and in test [3] was inactive.
As to `CC(C)(C)NC(=O)[C@@H]1CN(Cc2cccnc2)CCN1C[C@@H](O)C[C@@H](Cc1ccccc1)C(=O)N[C@H]1c2ccccc2C[C@H]1O`, in test [1], the AC50 is 57.2 µM (active). In test [15], the result was inactive.
As to `C[Si](C)(C)O[Si](C)(C)O[Si](C)(C)C`, the compound was classed as inactive in test [1], in test [10], in test [11], in test [12], in test [13] and in test [16]. Besides, the result in test [14] was inactive.
As to `C1=CCC=C1`, the compound was classed as inactive in [1], in test [16] and in test [14].
Consider `COC(=O)c1ccccc1`, for which the call in test [1] was inactive.
With `CCCC(=O)OC/C=C(\C)CCC=C(C)C`, in test [17], the result was inactive.
Consider `CCCCCCCCCCC1CO1` (stereo not given), for which the outcome in [1] and in test [6] was inactive. Further, the AC50 in [5] was 33.3 µM (active); in test [7], 34 µM (active); in test [8], 3.97 µM (active); in test [9], 20 µM (active).
Regarding `Nc1ccc(S(=O)(=O)Nc2cnc3ccccc3n2)cc1`, the result in test [1], in test [10], in test [11], in test [12], in test [13] and in test [2] was inactive. The result in [3] was inactive.
As for `CN(C)CCC(c1ccc(Cl)cc1)c1ccccn1` (stereo not given), the call in test [1], in [6], in [7], in test [8], in [9] and in test [2] was inactive. The result in [3] was inactive. The AC50 in test [5] was 0.502 µM (active).
For `CN(C)CCCN1c2ccccc2CCc2ccc(Cl)cc21`, the call in test [1] and in [4] was inactive. Further, the AC50 in test [2] is 66.7 µM (active); in test [3], 45.5 µM (active).
On to `F[B-](F)(F)F`, for which the compound was classed as inactive in test [1], in test [12], in test [13], in test [16] and in [14].
Consider `C[C@H]1C[C@H]2[C@@H]3CCC4=CC(=O)C=C[C@]4(C)[C@@]3(F)[C@@H](O)C[C@]2(C)[C@@]1(O)C(=O)CO`, for which the AC50 in test [1] was 44.6 µM (active). The result in test [2] and in test [3] was inactive.
As for `Oc1ccc(Cl)cc1C1CCCC1`, the AC50 in test [17] is 8.73 µM (active). Further, the result in test [15], in test [2] and in [3] was inactive.
For `COC(OC)C(C)c1ccccc1` (stereo not given), the compound was called inactive in test [17].
As for `CN1CCCC1`, the call in [17], in test [4], in test [18] and in [19] was inactive.
With `CC/C=C\CC1=C(C)CCC1=O`, the compound was called inactive in test [1] and in test [4].
As to `CCCCn1cc[n+](C)c1`, the result in test [1] and in test [15] was inactive.
Regarding `CCCOCCC`, the compound was classed as inactive in [17], in test [18] and in test [19].
Turning to `Nc1nnc(-c2ccc([N+](=O)[O-])o2)o1`, the call in [17] and in test [15] was inactive.
Consider `CCCC(=O)OC`, for which the outcome in [17] was inactive.
As to `CC1(C)S[C@@H]2[C@H](NC(=O)[C@H](N)c3ccccc3)C(=O)N2[C@H]1C(=O)O`, the compound was called inactive in [1].
Regarding `CC(C)CC(=O)O`, the compound was called inactive in test [17], in test [19], in test [2] and in test [3].
As for `CC(C)n1c(/C=C/[C@@H](O)C[C@@H](O)CC(=O)O)c(-c2ccc(F)cc2)c2ccccc21`, the AC50 in [1] was 51.7 µM (active). The outcome in [2] and in test [3] was inactive.
In the case of `CCCCCCCCCCCCCC`, the outcome in test [1], in [2] and in [3] was inactive.
As for `C=C(C)C(=O)OCCCCCC`, the compound was called inactive in [17] and in test [4].
For the compound `CC1=C(CC=O)C(C)(C)CCC1`, the compound was called inactive in test [1] and in [15].
Turning to `CN(C)c1ccc(C(c2ccccc2)c2ccc(N(C)C)cc2)cc1`, the compound was classed as inactive in test [1], in test [4], in test [6], in test [7], in [8] and in test [9]. In [5], the AC50 was 7.46 µM (active).
